ChEMBL document CHEMBL3988442, “University of Dundee, Small-Polar-MMV Screening Library” (2021)
For some of these results: Measured potencies and affinities stand elsewhere.

How the values were obtained:
Design in all cases: scale not given: direction of the effect not stated beside the values
[1] = target: Protein translocase subunit SecA (Escherichia coli (strain K12)) (UniProt P10408); experiment: Assay to Identify E. coli SecA ATPase Inhibitors; assay type: functional; conditions: 30 µM
[2] = target: T1, Ubiquitin-activating enzyme e1, putative (Leishmania donovani (strain BPK282A1)) (UniProt E9BSI1); experiment: Leishmania donovani Ubiquitin Activating Enzyme (LdE1); assay type: functional; conditions: 30 µM
T1 sequence (whole entry): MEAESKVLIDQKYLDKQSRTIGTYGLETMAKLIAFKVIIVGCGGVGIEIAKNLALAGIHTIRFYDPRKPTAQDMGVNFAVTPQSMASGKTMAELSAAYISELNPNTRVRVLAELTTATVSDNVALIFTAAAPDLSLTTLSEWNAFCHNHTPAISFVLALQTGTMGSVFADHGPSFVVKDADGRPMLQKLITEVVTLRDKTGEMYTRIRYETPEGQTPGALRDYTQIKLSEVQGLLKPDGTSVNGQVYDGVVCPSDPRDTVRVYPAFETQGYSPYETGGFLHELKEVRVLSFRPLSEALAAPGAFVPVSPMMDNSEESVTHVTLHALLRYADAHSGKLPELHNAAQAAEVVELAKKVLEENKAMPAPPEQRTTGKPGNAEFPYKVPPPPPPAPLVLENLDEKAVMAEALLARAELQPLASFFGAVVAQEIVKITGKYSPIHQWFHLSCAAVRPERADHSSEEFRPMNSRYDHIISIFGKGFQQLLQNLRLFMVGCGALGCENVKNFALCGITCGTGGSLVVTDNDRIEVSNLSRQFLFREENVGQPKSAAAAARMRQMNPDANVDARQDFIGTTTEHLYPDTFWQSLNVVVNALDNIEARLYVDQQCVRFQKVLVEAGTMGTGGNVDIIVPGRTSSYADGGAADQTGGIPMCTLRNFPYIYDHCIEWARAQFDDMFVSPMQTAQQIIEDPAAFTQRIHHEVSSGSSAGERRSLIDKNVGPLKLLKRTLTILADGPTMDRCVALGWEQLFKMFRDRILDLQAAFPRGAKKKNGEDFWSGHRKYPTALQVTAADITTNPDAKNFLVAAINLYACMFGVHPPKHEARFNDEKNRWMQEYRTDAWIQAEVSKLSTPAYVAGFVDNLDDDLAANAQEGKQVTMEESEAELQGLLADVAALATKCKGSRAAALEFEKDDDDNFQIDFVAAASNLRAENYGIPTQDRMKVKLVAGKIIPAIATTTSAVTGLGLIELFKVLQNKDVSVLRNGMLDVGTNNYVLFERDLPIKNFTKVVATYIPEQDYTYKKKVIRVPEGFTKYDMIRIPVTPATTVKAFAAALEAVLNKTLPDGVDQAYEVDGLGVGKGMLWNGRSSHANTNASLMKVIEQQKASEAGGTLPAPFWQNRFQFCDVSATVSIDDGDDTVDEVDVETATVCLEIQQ

[3] = target: T2, Aspartate--tRNA(Asp/Asn) ligase (Mycobacterium tuberculosis (strain ATCC 25618 / H37Rv)) (UniProt P9WFW3); experiment: Assay for Asp RNA synthetase-1 from Mycobacterium tuberculosis; assay type: functional; conditions: 30 µM; further: in the data most compounds retested in dose-response had high values
T2 sequence (whole entry): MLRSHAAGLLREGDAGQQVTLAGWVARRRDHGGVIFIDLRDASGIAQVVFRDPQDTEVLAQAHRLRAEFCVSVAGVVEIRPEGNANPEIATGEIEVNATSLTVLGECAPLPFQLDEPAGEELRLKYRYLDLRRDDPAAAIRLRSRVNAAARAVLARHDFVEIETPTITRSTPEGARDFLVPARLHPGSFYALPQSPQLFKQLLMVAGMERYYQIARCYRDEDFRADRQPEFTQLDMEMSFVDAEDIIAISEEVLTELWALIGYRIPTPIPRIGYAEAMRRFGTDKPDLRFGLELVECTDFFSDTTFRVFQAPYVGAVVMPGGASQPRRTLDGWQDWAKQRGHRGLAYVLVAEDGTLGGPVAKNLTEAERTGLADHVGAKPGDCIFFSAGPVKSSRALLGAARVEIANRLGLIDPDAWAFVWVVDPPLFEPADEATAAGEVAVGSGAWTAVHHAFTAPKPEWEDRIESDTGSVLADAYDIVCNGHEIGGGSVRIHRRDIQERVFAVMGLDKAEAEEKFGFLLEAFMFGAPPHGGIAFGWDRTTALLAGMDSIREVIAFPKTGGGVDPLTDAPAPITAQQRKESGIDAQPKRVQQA

[4] = target: Sialic acid-binding Ig-like lectin 9 (Homo sapiens) (UniProt Q9Y336); experiment: Hs-Siglec9 ALPHAscreen SOP 20170721; conditions: 10 µM
[5] = test system: Trypanosoma cruzi; experiment: Trypanosoma cruzi phosphomannomutase and mannose-1-phosphate guanylyltransferase assay; assay type: functional; conditions: 10 µM
[6] = target: T3, Arginase-2, mitochondrial (Homo sapiens) (UniProt P78540); experiment: in vitro enzyme assay to detect the production of urea directly proportional to the activity of Arginase II; assay type: functional; conditions: 33.3 µM; further: in the data most compounds retested in dose-response had high values
T3 sequence (whole entry): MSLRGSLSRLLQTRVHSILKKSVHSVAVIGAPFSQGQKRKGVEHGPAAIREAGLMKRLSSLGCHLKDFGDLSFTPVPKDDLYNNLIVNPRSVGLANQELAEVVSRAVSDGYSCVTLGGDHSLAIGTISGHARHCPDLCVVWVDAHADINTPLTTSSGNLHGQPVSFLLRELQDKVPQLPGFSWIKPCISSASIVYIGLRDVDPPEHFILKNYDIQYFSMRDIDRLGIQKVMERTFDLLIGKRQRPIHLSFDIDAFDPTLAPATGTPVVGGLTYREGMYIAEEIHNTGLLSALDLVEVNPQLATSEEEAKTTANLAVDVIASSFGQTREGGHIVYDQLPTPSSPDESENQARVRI

[7] = target: T4, Proteasome subunit beta (Trypanosoma cruzi) (UniProt O96673); experiment: Trypanosoma cruzi proteasome chymotrypsin-like activity (TcProtChymo) assay.; further: in the data most compounds retested in dose-response had high values; assay type: functional; conditions: 9.37 µM
T4 sequence (whole entry): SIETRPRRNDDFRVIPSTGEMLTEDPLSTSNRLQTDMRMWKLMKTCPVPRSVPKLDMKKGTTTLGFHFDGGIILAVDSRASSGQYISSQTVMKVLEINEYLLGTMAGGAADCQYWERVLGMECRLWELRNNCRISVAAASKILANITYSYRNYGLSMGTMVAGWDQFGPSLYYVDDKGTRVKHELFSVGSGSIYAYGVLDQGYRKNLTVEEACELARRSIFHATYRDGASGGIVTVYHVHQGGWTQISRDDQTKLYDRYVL

[8] = organism: Homo sapiens; experiment: To identify inhibition of the IFN signalling (Jak-Stat) pathway via expression of an eGFP reporter gene under the control of an IFN-stimulated response element (ISRE) containing MxA promoter.; assay type: functional; conditions: 30 µM
[9] = target: Shiga toxin 2 (Escherichia coli O157:H7) (UniProt P09385+P09386); experiment: E. coli 0.157:H7 Shiga Toxin SOP - stx2 screening assay; assay type: functional; conditions: 30 µM
[10] = target: T5, Tyrosyl-tRNA synthetase, putative (Trypanosoma cruzi (strain CL Brener)) (UniProt Q4DSP6); experiment: Trypanosoma cruzi tyrosyl tRNA synthetase (TcYRS) _High Tyrosine SOP; assay type: functional; conditions: 30 µM; further: in the data most compounds retested in dose-response had high values
T5 sequence (whole entry): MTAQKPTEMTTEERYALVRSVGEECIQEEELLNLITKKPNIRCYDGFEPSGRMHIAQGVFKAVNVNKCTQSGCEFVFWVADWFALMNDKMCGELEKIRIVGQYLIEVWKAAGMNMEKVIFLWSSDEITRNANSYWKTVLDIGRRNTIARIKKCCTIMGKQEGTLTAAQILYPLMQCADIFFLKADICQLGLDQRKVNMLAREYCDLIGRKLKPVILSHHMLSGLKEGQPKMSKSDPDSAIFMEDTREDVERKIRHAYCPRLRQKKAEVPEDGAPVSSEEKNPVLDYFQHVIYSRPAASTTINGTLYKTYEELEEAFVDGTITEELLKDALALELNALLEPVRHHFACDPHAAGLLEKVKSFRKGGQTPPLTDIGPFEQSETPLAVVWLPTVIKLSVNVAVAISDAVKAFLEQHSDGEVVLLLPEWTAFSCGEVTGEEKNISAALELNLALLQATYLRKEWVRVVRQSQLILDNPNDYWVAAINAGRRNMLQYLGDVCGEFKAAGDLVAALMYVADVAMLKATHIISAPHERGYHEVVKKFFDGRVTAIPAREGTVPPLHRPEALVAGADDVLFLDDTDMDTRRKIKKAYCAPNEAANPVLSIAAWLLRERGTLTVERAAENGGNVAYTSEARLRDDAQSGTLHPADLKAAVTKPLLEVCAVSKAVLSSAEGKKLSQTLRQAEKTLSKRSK

[11] = target: T5, Tyrosyl-tRNA synthetase, putative (Trypanosoma cruzi (strain CL Brener)); experiment: Trypanosoma cruzi tyrosyl tRNA synthetase (TcYRS) SOP; assay type: functional; conditions: 30 µM
[12] = target: Chromo domain-containing protein 1 (Saccharomyces cerevisiae (strain ATCC 204508 / S288c) (Baker's yeast)) (UniProt P32657); experiment: ScCHD-1 Enzyme Inhibition Assay; assay type: functional; conditions: 30 µM; further: in the data most compounds retested in dose-response had high values
Sequence of Chromo domain-containing protein 1 (Saccharomyces cerevisiae (strain ATCC 204508 / S288c) (Baker's yeast)) (P32657 whole entry, the tested form may be a part): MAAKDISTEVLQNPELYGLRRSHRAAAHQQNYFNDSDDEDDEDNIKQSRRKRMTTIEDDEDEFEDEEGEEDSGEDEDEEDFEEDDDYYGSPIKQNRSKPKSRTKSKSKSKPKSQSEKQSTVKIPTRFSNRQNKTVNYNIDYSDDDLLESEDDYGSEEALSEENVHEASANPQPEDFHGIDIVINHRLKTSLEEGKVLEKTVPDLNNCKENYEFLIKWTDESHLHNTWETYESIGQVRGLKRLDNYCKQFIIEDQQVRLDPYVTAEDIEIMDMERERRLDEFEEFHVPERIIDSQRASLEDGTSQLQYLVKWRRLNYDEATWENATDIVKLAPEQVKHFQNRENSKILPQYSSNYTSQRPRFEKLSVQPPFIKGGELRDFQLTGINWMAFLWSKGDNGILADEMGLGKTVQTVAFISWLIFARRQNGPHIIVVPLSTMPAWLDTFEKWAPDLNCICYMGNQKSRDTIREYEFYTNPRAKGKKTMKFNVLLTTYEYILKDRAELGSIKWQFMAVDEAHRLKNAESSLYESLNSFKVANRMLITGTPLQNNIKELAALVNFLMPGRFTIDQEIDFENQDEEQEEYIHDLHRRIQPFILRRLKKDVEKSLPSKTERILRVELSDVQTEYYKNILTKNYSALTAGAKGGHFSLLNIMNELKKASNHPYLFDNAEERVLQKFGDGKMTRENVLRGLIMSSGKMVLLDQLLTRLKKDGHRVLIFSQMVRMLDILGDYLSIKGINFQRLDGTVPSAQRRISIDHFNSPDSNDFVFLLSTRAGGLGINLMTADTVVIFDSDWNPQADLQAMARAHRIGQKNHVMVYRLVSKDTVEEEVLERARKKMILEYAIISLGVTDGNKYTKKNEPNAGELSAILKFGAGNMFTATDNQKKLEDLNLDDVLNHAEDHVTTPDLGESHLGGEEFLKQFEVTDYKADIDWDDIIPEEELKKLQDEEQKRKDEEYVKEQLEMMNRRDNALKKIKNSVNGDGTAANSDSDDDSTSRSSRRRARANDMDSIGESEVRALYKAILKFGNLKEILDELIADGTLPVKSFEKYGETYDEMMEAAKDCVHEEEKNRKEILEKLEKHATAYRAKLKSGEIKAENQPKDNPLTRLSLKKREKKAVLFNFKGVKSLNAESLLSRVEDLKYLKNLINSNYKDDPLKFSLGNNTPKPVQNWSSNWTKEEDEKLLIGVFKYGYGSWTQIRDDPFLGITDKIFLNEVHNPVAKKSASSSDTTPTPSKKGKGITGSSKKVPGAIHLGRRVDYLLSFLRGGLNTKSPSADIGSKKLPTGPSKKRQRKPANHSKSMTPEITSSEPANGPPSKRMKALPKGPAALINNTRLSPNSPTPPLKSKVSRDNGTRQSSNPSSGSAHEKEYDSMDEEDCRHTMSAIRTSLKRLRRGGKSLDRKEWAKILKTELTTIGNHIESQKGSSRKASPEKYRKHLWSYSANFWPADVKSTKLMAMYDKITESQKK

Sequence of Sialic acid-binding Ig-like lectin 9 (Homo sapiens) (Q9Y336 whole entry): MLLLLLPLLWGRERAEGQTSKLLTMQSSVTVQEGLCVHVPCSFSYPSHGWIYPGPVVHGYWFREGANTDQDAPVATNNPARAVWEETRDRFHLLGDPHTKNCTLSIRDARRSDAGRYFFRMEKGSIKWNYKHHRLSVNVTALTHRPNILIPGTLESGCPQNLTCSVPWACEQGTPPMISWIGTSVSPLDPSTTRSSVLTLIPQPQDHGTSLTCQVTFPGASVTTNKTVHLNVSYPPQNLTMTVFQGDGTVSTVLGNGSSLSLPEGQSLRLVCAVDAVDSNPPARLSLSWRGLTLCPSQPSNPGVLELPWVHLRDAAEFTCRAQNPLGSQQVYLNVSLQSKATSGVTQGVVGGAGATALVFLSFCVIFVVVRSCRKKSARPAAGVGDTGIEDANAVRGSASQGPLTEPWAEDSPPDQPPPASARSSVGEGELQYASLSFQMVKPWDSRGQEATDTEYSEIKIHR
Sequence of Protein translocase subunit SecA (Escherichia coli (strain K12)) (P10408 whole entry): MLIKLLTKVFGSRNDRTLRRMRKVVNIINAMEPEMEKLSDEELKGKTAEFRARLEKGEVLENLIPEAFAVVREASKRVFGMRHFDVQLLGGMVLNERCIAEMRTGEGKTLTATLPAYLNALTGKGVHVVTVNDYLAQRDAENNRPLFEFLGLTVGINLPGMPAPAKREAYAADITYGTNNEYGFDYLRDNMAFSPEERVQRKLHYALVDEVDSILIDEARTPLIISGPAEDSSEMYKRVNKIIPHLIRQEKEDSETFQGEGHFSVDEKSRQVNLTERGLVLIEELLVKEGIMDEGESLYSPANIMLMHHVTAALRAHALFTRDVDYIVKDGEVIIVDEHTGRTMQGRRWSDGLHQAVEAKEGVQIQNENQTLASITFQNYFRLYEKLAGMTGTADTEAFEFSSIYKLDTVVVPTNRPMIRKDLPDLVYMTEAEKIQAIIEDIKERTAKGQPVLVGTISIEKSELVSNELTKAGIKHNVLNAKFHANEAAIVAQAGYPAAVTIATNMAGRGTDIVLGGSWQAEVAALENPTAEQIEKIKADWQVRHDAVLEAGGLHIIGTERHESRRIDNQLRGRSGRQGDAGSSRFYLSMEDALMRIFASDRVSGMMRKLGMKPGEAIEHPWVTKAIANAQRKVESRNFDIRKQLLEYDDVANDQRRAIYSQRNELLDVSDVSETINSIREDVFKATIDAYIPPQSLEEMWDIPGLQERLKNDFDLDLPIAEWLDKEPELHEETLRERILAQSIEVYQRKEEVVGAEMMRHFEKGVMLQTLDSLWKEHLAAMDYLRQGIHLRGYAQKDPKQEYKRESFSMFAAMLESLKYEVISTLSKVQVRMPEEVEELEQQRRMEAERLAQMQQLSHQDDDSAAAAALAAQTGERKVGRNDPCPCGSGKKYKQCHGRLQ

SMILES | Percent Effect [1] [%] | Percent Effect [2] [%] | Percent Effect [3] [%] | Percent Effect [4] [%] | Percent Effect [5] [%] | Percent Effect [6] [%] | Percent Effect [7] [%] | Percent Effect [8] [%] | Percent Effect [9] [%] | Percent Effect [10] [%] | Percent Effect [11] [%] | Percent Effect [12] [%]
CC(C)(C)n1cc(C(=O)NCCCn2ccnc2)c2cccnc21 | 3.93 | 17.3 | 6.13 | -8.62 | 4.73 | 1.77 | 19.1 | 29.9 | -3.75 | 2.12 | 15 | -24.1
COCCN1C[C@H]2[C@@H](C1)N(C(=O)COc1ccccc1)CC[C@H]2OC | -3.67 | 3.9 | -1.3 | 0.149 | 5.36 | -4.45 | 19.7 | -1.44 | -14.5 | 5.79 | 15.4 | 36.6
COc1ccc(C)cc1CC(=O)N1CCN(CC(C)O)CC1 (stereo not given) | -3.62 | 15.6 | 3.12 | 6.85 | 5.6 | -5.53 | 8.07 | 0.0446 | -20.5 | 4.9 | 18.8 | -7.21
O=C1CO[C@@H]2CN(Cc3cccs3)C[C@H]2N1Cc1ccncc1 | -2.47 | 14.3 | 9.56 | -8.26 | -2.63 | 10.9 | 21.8 | -2.63 | -17.5 | 12.1 | 10.3 | 3.61
CC(NC(=O)Cn1cccn1)c1cccnc1 (stereo not given) |  |  | -1.34 |  |  |  |  |  |  |  |  | 
CCc1nc(CC(=O)N2CCCC2CN2CCCC2)cs1 (stereo not given) | -0.0825 | 0 | -3.69 | 1.63 | -2.01 | 5.32 | 11.1 | -4.98 | -5.61 | 2.63 | 2.56 | -5.66
c1cnc(N2CCC3(CCN(CC4CCOC4)C3)CC2)nc1 (stereo not given) | -3.76 | 6.49 | 8.74 | -2.65 | -2.63 | 0.405 | 10.2 | 0.479 | -3.12 | 2.63 | 7.69 | -4.21
COCC(C)NC(=O)c1cn(C(C)(C)C)c2ncccc12 (stereo not given) | 0.871 | 14.7 | 4.78 | -9.18 | 4.93 | 0.443 | 18.2 | 6.95 | -13.5 | 0 | 10 | -22.6
